RE007 growth inh = less growth of the S. pombe RE007 Vpr strain; Potency, µM (top dose mostly 92.2 µM), for inactives: at the highest dose activity change, negative = less growth, usual class: inhibitors; 360,000 compounds, 0.21% hits; S. pombe RE007 Vpr strain, BacTiter-Glo ATP luminescence, 24 h; active = well fitted falling curve with a large enough effect; note: potency is the fitted concentration of half-maximal effect; nearly all actives have a fitted effect of over 50% in size
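Fission yeast strain RE007, carrying one chromosomally integrated HIV-1 vpr copy, was seeded at OD 0.01 in PMG+AL medium with 23 nL pinned compound. After 24 h at 30 °C and 99% humidity, viability was read by BacTiter-Glo luminescence.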
FBPA Giardia inh = inhibitors of Giardia lamblia fructose-1,6-bisphosphate aldolase; purified Giardia FBPA; Potency, µM (highest dose often 59.6 µM), for inactives: top-dose activity, negative = inhibition, usual class: inhibitors; 290,000 compounds, 0.71% hits; A8B2U2; note: potency is the fitted concentration of half-maximal effect; nearly all actives have a fitted effect of over 55% in size
Target sequence (A8B2U2 whole entry, looked up): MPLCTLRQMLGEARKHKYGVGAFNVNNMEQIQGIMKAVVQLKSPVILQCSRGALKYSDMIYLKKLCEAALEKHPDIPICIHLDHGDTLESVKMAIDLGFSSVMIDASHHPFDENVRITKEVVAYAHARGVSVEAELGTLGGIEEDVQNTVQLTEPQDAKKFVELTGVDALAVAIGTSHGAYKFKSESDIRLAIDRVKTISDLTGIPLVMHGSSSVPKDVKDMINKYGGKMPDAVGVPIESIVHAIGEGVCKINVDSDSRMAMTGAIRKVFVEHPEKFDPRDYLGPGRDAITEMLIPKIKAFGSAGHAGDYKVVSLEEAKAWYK
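40 nM FBPA preincubated 10 min at RT with compound (up to 57.5 uM final), then substrate plus GAPDH/TPI/NAD/arsenate coupling and diaphorase/resazurin added. Fluorescence read after 20 min at RT, 525/598 nm.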
HCMV inh = inhibitors of human cytomegalovirus | 410,000 compounds, 4.5% hits | HFF cells, HCMV-luciferase reporter, 72 h; stronger effect = lower value | activity change, negative = inhibition, % at 57.5 µM; in the data active = activity change below about -60%
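Compounds were evaluated in HFFs infected with an HCMV luciferase reporter virus (MOI 1 PFU/cell). Luciferase in lysates collected 72 h post infection served as the replication measure.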
Sm TGR block = S. mansoni TGR enzyme inhibition. purified TGR, DTNB reduction, TNB absorbance 405 nm. Potency, µM (doses to about 114 µM), for the others: at the top dose activity change, negative = inhibition, most hits filed as inhibitors. Q962Y6. 360,000 compounds, 3% hits; note: potency is the fitted concentration of half-maximal effect; nearly all actives have a fitted effect of over 60% in size
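TGR 20 nM + NADPH 100 uM (dispensed conc.), cpd preinc 15 min RT; start with NADPH (500 uM addition) then DTNB (15 mM addition). Kinetic TNB absorbance, 405 nm filter. Four-parameter Hill fit across titration.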
FMDV inh = blocks foot and mouth disease virus. FMDV antiviral cell-based qHTS. Potency, µM (highest dose often 57.9 µM), for the others: at the highest dose activity change, negative = inhibition, usual class: inhibitors. 410,000 compounds, 1.2% hits. AID 1159524; calls by dose curve; tested in HEK293T cells; note: read-out not given here; potency is the fitted concentration of half-maximal effect; nearly all actives have a fitted effect of over 45% in size
TbPYK inhibitor = T. brucei pyruvate kinase inhibition; TbPYK enzyme, Kinase-Glo Plus ATP luminescence, 45 min; Potency, µM (titrated, usually from 76.8 µM), without a hit: at the highest dose activity, negative = inhibition, most hits filed as inhibitors; 410,000 compounds, 0.12% hits; AID 624173; note: potency is the fitted concentration of half-maximal effect; nearly all actives have a fitted effect of over 50% in size
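Screened from lowest to highest concentration, compounds were pinned into TbPYK/substrate mixtures, and ADP (130 uM final) was added. Plates sat at room temperature for 45 min prior to Kinase-Glo Plus detection by luminescence.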
Active calls of the source: *. In the library only some 7.7% were active in any assay of this set; here they are far more common. Unless noted, calls come from the whole dose curve; as a rule, active = well fitted curve in the direction sought with a large enough effect; inconclusive = small, poorly fitted or top-dose-only effect, or another doubt; inactive = no such curve, though single readings can be large; an effect the other way counts as inactive or inconclusive. % is set by controls: 0 for no effect and ±100 for the full control effect.

COc1cccc(C(=O)Nc2nc(-c3nnn(-c4ccccc4C(F)(F)F)c3C)ns2)c1 was read as HCMV inh -76*, Sm TGR block -4%, FMDV inh -11% and TbPYK inhibitor -2%.
Screening COC(=O)[C@@H]1C[C@H]2CC[C@H](O)C[C@H]2N1Cc1ccccc1OC(=O)c1cccs1 returned RE007 growth inh -18%, FBPA Giardia inh -13%, HCMV inh 2, Sm TGR block inconclusive, FMDV inh 8% and TbPYK inhibitor -4%.
Screening CCCC(=O)NC(C)c1nc2ccccc2n1CC (stereo unspecified) returned RE007 growth inh 4%, FBPA Giardia inh 1%, HCMV inh -3, Sm TGR block 3%, FMDV inh -8% and TbPYK inhibitor 0%.
`O=C(NCCCN1CCCC1)c1cc2c(Cl)nc3ccccc3c2s1` gave RE007 growth inh -9%, FBPA Giardia inh -9%, HCMV inh -35, Sm TGR block -2%, FMDV inh -2% and TbPYK inhibitor -2%.
`COc1ccc(S(=O)(=O)n2nc(-c3ccco3)nc2NCc2ccc(N(C)C)cc2)cc1` gave HCMV inh 89, Sm TGR block -8%, FMDV inh 22% and TbPYK inhibitor 2%.
For CC(=O)Nc1cc2oc3ccccc3c2cc1[N+](=O)[O-] the results were RE007 growth inh -9%, HCMV inh -84*, FMDV inh 40% and TbPYK inhibitor 7%.
Screening C/C(=N\Nc1nc2ccccc2[nH]1)c1cc2ccccc2o1 returned RE007 growth inh -24%, FBPA Giardia inh -9%, HCMV inh 96, Sm TGR block 3%, FMDV inh -56% and TbPYK inhibitor -7%.
`COC(=O)c1[nH]c2c(c1C)C(=O)CC(c1ccccc1)C2` (stereo unspecified) gave RE007 growth inh 8%, FBPA Giardia inh 2%, HCMV inh -69*, Sm TGR block 4% and TbPYK inhibitor -2%.
O=C(Nc1cccc(C(F)(F)F)c1)c1cccnc1 was read as RE007 growth inh -11%, FBPA Giardia inh -10%, HCMV inh 2, Sm TGR block 0%, FMDV inh 20% and TbPYK inhibitor 3%.
`COc1cc(OC)c(OC)cc1CN1CCN(Cc2ccc(SC)cc2)CC1` gave RE007 growth inh -11%, FBPA Giardia inh inconclusive, HCMV inh -36, Sm TGR block -9%, FMDV inh -26% and TbPYK inhibitor -10%.
For CCOC(=S)SCC(=O)Nc1nccs1 the results were RE007 growth inh -24%, FBPA Giardia inh 2%, HCMV inh 3, Sm TGR block 7%, FMDV inh 22µM* and TbPYK inhibitor 3%.
Screening COc1ccc(Nc2ccc(OC)cc2)cc1 returned RE007 growth inh -24%, FBPA Giardia inh inconclusive, HCMV inh 31, Sm TGR block 40µM*, FMDV inh 31% and TbPYK inhibitor 8%.
For COc1ccc(CN2CCC3(CCC(CNC(=O)C4CCCO4)O3)CC2)c(C)c1C (stereo unspecified) the results were FMDV inh -16%.
`CCC(C)CCN1C(N(C)C)=NC[C@@H]1Cc1ccccc1` (stereo partly specified) gave RE007 growth inh 3%, HCMV inh -67*, Sm TGR block -1%, FMDV inh -20% and TbPYK inhibitor -1%.
Screening CCN(CC)CCCN1C(=O)C(=O)/C(=C(/O)c2ccc3c(c2)OCCO3)C1c1ccc(C)o1 (stereo unspecified) returned FBPA Giardia inh 0%, HCMV inh -3 and Sm TGR block 50µM*.
C=CCOC(=O)c1[nH]c2c(c1C)C(=O)CC(c1ccco1)C2 (stereo unspecified) was read as RE007 growth inh 0%, FBPA Giardia inh -3%, Sm TGR block 45µM*, FMDV inh 6% and TbPYK inhibitor -17%.
For C=CCN1C(=O)c2ccccc2Sc2ccc(C(=O)N3CCC4(CC3)OCCO4)cc21 the results were RE007 growth inh 7%, FBPA Giardia inh -4%, HCMV inh -66*, Sm TGR block 9%, FMDV inh -30% and TbPYK inhibitor 1%.
For O=P1(Oc2ccccc2)OCCCS1 (stereo unspecified) the results were RE007 growth inh 3%, FBPA Giardia inh 3%, HCMV inh 22, Sm TGR block 8%, FMDV inh 35µM* and TbPYK inhibitor 3%.

Screening data as filed in PubChem.
